Screens from PubChem BioAssay.
CtBP-E1A inh: qHTS Assay for Inhibitors of the CtBP/E1A Interaction; CtBP / adenovirus E1A interaction (AlphaScreen); AlphaScreen GST-E1A/His-CtBP binding, 1536-well; stronger effect = lower value; activity change, % (concentration not given with the values); actives 0.49% (n = 340,000); in the data active = activity change below about -65%; inconclusive = mostly about -30% to -63%
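Homogeneous bead-based format: GST-tagged E1A captured on glutathione donor beads, His-tagged CtBP on nickel acceptor beads; compounds precede bead addition by 2 h at 37 °C.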
Six1-Eya2 inh: qHTS Assay for Inhibitors of the Six1/Eya2 Interaction; activity change, % (test concentration not listed); AID 651725, 2012; actives 0.56% (n = 360,000); AlphaScreen GST-Six1/His-Eya2 binding, biochemical; stronger effect = lower value; in the data active = activity change below about -65%; inconclusive = mostly about -30% to -63%
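AlphaScreen luminescence read after one hour at 37 °C in darkness. Pin-transferred compounds met GST-Six1 and His-Eya2 protein (5X stock 250 nM/500 nM) plus glutathione donor and Ni-chelate acceptor beads (5X, 50 ug/mL).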
BAZ2B block: qHTS Assay for Inhibitors of BAZ2B | Bromodomain adjacent to zinc finger domain protein 2B (Homo sapiens), Q9UIF8 | AlphaScreen BAZ2B-H3K14Ac peptide displacement | Potency, µM (series often up to 114 µM), most hits filed as inhibitors | actives 4.4% (n = 360,000); also: nearly all actives have a fitted effect of over 60% in size
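In this displacement format the biotinylated H3(5-23) peptide acetylated at Lys14 serves as ligand at 50 nM, with BAZ2B at 50 nM in PBS pH 7.4 containing 0.01% Tween-20. Donor and acceptor beads are 10 ug/mL final.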
JMJD2A Tudor inh: qHTS Assay for Inhibitors of JMJD2A-Tudor Domain; Potency, µM (doses to about 114 µM), hits mostly inhibitors; actives 4.4% (n = 390,000); AlphaScreen JMJD2A-Tudor / H3K4me3 peptide binding; AID 504339, 2011; Lysine-specific demethylase 4A (Homo sapiens), O75164; also: nearly all actives have a fitted effect of over 50% in size
G9a inh: qHTS Assay for Inhibitors of Histone Lysine Methyltransferase G9a; Histone-lysine N-methyltransferase EHMT2 (Homo sapiens), Q96KQ7; G9a H3K9 monomethylation, AlphaScreen, 2 h; Potency, µM (series often up to 102 µM), actives largely listed as inhibitors; actives 8.8% (n = 350,000); also: nearly all actives have a fitted effect of over 75% in size
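AlphaScreen read-out: biotin-H3K9 peptide (500 nM) methylation by 20 nM enzyme with 20 uM SAM, 2 h at room temperature after 15 min compound preincubation; anti-monomethyl H3K9 antibody plus donor/acceptor beads, 10 min dark.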
HP1b binding inh: HTS for Inhibitors of HP1-beta Chromodomain Interactions with Methylated Histone Tails | Chromobox protein homolog 1 (Homo sapiens), P83916 | AlphaScreen HP1-beta / biotin-H3K9me3 peptide binding | Potency, µM (top dose mostly 114 µM), actives largely listed as inhibitors | actives 0.56% (n = 390,000) | AID 540317, 2011; also: nearly all actives have a fitted effect of over 70% in size
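HP1-beta protein (50 nM final) preincubated 30 min at room temperature with biotinylated H3(1-18)K9me3 peptide (50 nM) in PBS pH 7.4, 0.01% Tween-20, then compound added for 30 min. AlphaScreen streptavidin donor/nickel chelate acceptor beads (10 ug/mL final), 30 min dark, luminescence read.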
Each line names hits and unclear results; the compound was inactive in the other large screens. The list is not random: actives were taken first. Their share in the collection is about 10%. Unless noted, calls follow the shape of the dose curve; as a rule, active = well fitted inhibition curve with a large enough effect; inconclusive = small, poorly fitted or top-dose-only effect; inactive = no such curve, though single readings can be large or run the other way.

Cc1ccccc1NC(=O)C1CCN(C(=O)c2ccc(F)cc2)CC1	none (no result: CtBP-E1A inh, Six1-Eya2 inh)
Cc1cc(-c2cccnc2)c(C#N)c(SCC#N)n1	none
COc1ccc(C(=O)NCc2ccc3c(c2)CCN3C(=O)c2ccc(Cl)cc2)c(OC)c1	JMJD2A Tudor inh inconclusive (no result: CtBP-E1A inh, Six1-Eya2 inh)
CCCCN(C)C(=O)CN1C(=O)c2cccnc2Oc2ccc(Cl)cc21	none (no result: CtBP-E1A inh, Six1-Eya2 inh)
COc1ccccc1NC(=O)n1ncc2c(C)cccc21	none (no result: CtBP-E1A inh, Six1-Eya2 inh)
Cc1cc(NC(=S)Nc2cccnc2)ccc1Br	G9a inh 39.8µM
COc1ccc(Cn2ccc3nc(C)c(C(=O)Nc4cc(C)cc(C)c4)cc3c2=O)cc1	none (no result: CtBP-E1A inh, Six1-Eya2 inh)
O=C(Nc1ccc(-c2n[nH]c(=S)o2)cc1)c1ccccc1Br	G9a inh 8.9µM (no result: CtBP-E1A inh)
CC(=O)OCOC(=O)CN(CC(=O)OCOC(C)=O)c1ccccc1OCCOc1ccccc1N(CC(=O)OCOC(C)=O)CC(=O)OCOC(C)=O	none (no result: CtBP-E1A inh, Six1-Eya2 inh, BAZ2B block, JMJD2A Tudor inh, HP1b binding inh)
Cc1cccc(-n2c(-c3csc4ccccc34)n[nH]c2=S)c1	BAZ2B block inconclusive, JMJD2A Tudor inh inconclusive, G9a inh 1.3µM, HP1b binding inh inconclusive
COc1ccc(NC(=O)Nc2ccccc2F)cc1	none
CCOc1ccc(-n2c(SCC(=O)Nc3cccc(Cl)c3)nc3c(oc4ccccc43)c2=O)cc1	none (no result: CtBP-E1A inh, Six1-Eya2 inh)
COC(=O)c1ccc(NC(=O)Cc2coc3cc(C)ccc23)cc1	none (no result: CtBP-E1A inh, Six1-Eya2 inh)
N#Cc1c(NC(=O)c2ccco2)sc2c1CCC2	JMJD2A Tudor inh 50µM, G9a inh 89µM, HP1b binding inh inconclusive
CCOC(=O)c1[nH]c(C)c(CCC(=O)NCc2ccc(N(C)C)cc2)c1C	JMJD2A Tudor inh inconclusive, G9a inh inconclusive (no result: CtBP-E1A inh, Six1-Eya2 inh)
Cc1ccccc1-c1cc(C(=O)Nc2sc(C)c(C)c2C(N)=O)c2ccccc2n1	BAZ2B block inconclusive, JMJD2A Tudor inh inconclusive, G9a inh inconclusive, HP1b binding inh inconclusive
CC(C)(O)C1Cc2cc(/C=C/C(=O)O)c(O)cc2O1 (stereo not drawn)	BAZ2B block 20µM, JMJD2A Tudor inh 4µM, G9a inh 2µM, HP1b binding inh inconclusive
CCN(CC)CCNC(=O)C(=O)NCC(c1cccnc1)N1CCN(c2ccccc2)CC1 (stereo not drawn)	none (no result: CtBP-E1A inh, Six1-Eya2 inh)
COCCn1c(SCC(=O)c2ccc(Cl)cc2)nnc1C(C)C	JMJD2A Tudor inh 50µM, G9a inh 11µM
O=C(OCC(=O)N1CCCCCC1)c1ccc(Cl)c(S(=O)(=O)N2CCCC2)c1	JMJD2A Tudor inh 20µM, HP1b binding inh inconclusive (no result: BAZ2B block)
CN1CCS/C1=C/C=C1\SC(=S)N(CC(=O)O)C1=O	BAZ2B block 50µM, JMJD2A Tudor inh inconclusive, G9a inh 45µM
O=C(Nc1ccccc1C(=O)OCc1cc(=O)n2nc(C3CC3)sc2n1)c1cccc(Cl)c1	none (no result: CtBP-E1A inh, Six1-Eya2 inh)
Cc1ccc(-n2c(C)n[nH]c2=S)cc1	JMJD2A Tudor inh 10µM, G9a inh 22µM
CCOC(=O)c1ccc(NC(=O)CCCn2nc(C)c3sc4ccccc4c3c2=O)cc1	none (no result: CtBP-E1A inh, Six1-Eya2 inh)
CC(NC(=O)C1CCC1)c1ccc2c(c1)OCO2 (stereo not drawn)	none
COc1cccc(/C=C2\SC(=S)N(CCCC(=O)N(CCO)c3ccccc3)C2=O)c1	BAZ2B block inconclusive, JMJD2A Tudor inh 35µM, G9a inh inconclusive
O=C(O)CS(=O)(=O)CC(=O)O	BAZ2B block 79µM, JMJD2A Tudor inh inconclusive, G9a inh inconclusive
CCOC(=O)c1c(NC(=O)C2COc3ccccc3O2)sc(C(C)=O)c1C (stereo not drawn)	G9a inh 50µM
CC12CCC(C(=O)N(CSC(=S)N/N=C\c3ccccc3O)C1=O)C2(C)C (stereo not drawn)	CtBP-E1A inh -94, Six1-Eya2 inh -89, BAZ2B block 2.8µM, JMJD2A Tudor inh 40µM, G9a inh 4.5µM
O=C(CSc1ccc2nnc(-c3ccccn3)n2n1)Nc1nccs1	CtBP-E1A inh -88.0, Six1-Eya2 inh -81.2, JMJD2A Tudor inh 31.6µM (no result: BAZ2B block)
Cc1cc(NC(=O)CN2CCCCC2)no1	BAZ2B block 56.2µM, JMJD2A Tudor inh inconclusive, G9a inh inconclusive, HP1b binding inh inconclusive
CC(=O)N1c2ccccc2CC1C(=O)N1CCN(c2cccc(Cl)c2)CC1 (stereo not drawn)	none (no result: CtBP-E1A inh, Six1-Eya2 inh)
